Screening results as filed in PubChem BioAssay.
A selection: hits, their analogues and other compounds. The true share with any hit is near 3%.
VDR inh: vitamin D3 receptor (human) inhibition | P11473 | Potency, µM, for inactives: max response, negative = inhibition, most hits filed as inhibitors | VDR-SRC2-3 peptide fluorescence polarization, 2 h | 0.93% of 400,000 active | AID 504847; further: on the % scale 0 is the no-effect control and ±100 the full control effect
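Fluorescence polarization assay measuring small-molecule disruption of VDR binding to the coregulator peptide SRC2-3. Compounds were pin-transferred (23 nl) into the reagent mix and incubated 2 h at room temperature before reading.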
PTAP TSG101 blk: blocks PTAP/TSG101 interaction to inhibit HIV-1 budding; 340,000 tested, under 10 active; Fluorescence polarization, FITC-PTAP peptide / Tsg101 binding; AID 493005; Potency, µM (highest dose often 115 µM), for inactives: top-dose activity change, negative = inhibition, most hits filed as inhibitors; active means well fitted inhibition curve with a large enough effect in the main read-out, with a control signal flat, not every such curve was filed as active; inconclusive means small, poorly fitted or top-dose-only effect, or effect the other way, or a change in a side signal; inactive means no such curve, though single readings can be large or run the other way; further: % of control where 0% means no effect
Target sequence (Q99816 whole entry, looked up): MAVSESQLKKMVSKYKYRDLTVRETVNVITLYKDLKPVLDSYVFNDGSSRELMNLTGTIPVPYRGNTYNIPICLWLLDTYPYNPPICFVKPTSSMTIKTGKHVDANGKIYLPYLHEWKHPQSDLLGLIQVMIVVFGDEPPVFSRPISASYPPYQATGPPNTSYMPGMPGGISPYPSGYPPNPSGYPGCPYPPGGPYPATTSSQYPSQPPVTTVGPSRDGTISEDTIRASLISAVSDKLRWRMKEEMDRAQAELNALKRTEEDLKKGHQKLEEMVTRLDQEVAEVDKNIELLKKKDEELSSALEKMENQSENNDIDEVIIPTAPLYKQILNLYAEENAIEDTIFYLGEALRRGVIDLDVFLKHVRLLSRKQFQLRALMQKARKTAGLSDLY
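FP read-out: FITC-PTAP peptide, 50 nM final, binding Tsg101 binding domain, 10 uM final; 20 min, r.t.; 10 mM HEPES pH 7.5, 0.15 M NaCl, 0.01% Tween 20, 3 mM EDTA, 0.1 mM TCEP.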
PLK1 PBD inh: PLK1 (human) polo-box domain binding inhibition; P53350; Plk1 PBD binding of FITC phosphopeptide, fluorescence polarization; Potency, µM, for the others: max response, negative = inhibition, hits mostly inhibitors; 2.8% of 360,000 active; further: series mostly up to about 57 µM; on the % scale 0 is the no-effect control and ±100 the full control effect; nearly all actives have a fitted effect of over 65% in size
GCN5L2 inh: blocks human GCN5L2 histone acetyltransferase; GCN5L2 HAT assay, ThioGlo1 CoA-SH fluorescence; AID 504327; Q92830; Potency, µM (doses to about 58.9 µM), without a hit: at the highest dose activity change, negative = inhibition, most hits filed as inhibitors; 0.21% of 390,000 active; further: on the % scale 0 is the no-effect control and ±100 the full control effect
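GCN5L2 (20nM final) in 50mM HEPES, 0.1mM EDTA pH 7.5, 0.01% Tween-20 was preincubated 15 min at room temperature with compound, then given ThioGlo1 (50uM), H3(1-25) peptide (75uM) and acetyl-CoA (70uM); CoA-thiol fluorescence (Ex340/Em540) was read at 0 and 20 min.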
USP1-UAF1 inh: USP1/UAF1 (human) deubiquitinase inhibition; recombinant USP1/UAF1, Ub-Rhodamine cleavage fluorescence; Potency, µM (top dose mostly 57.1 µM), inactives show top-dose activity change, negative = inhibition, hits mostly inhibitors; 0.23% of 390,000 active; further: on the % scale 0 is the no-effect control and ±100 the full control effect; nearly all actives have a fitted effect of over 60% in size
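USP1/UAF1 complex at 1 nM was preincubated with compound for 15 min at room temperature, then Ub-Rho substrate (150nM final) was added. Fluorescence (480/540 nm) was read kinetically, 6 reads every 60 seconds.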
Numbers without * were called inactive; u = inconclusive; x = no result given; ! = not active in a repeat. Unless noted, the call rests on the fitted dose curve; in most records, active means well fitted curve in the direction sought with a large enough effect; inconclusive means small, poorly fitted or top-dose-only effect, or another doubt; inactive means no such curve, though single readings can be large; an effect the other way counts as inactive or inconclusive. Potency means the concentration at half of the fitted maximal effect.

SMILES	VDR inh	PTAP TSG101 blk	PLK1 PBD inh	GCN5L2 inh	USP1-UAF1 inh
O=c1cc(-c2ccccc2)[nH]n1-c1nc2ccccc2s1	-14%	-2%	21µM*	-10%	-27%
O=c1nc(/C=C/c2ccccc2C(F)(F)F)cc(C(F)(F)F)[nH]1	32µM*	-3%	-20%	-7%	-17%
Cc1ccc2c(c1)sc(C)[n+]2CCCS(=O)(=O)[O-]	28µM*	-4%	-29%	-9%	-2%
Cc1cc(N=Nc2ccccc2)cc(C)c1NC(=O)C(F)(F)F	-7%	-4%	1%	x	-25%
COc1ccccc1Nc1ccc([N+](=O)[O-])cc1N	-12%	-5%	27µM*	-6%	u
Cn1cnnc1SCC(=O)Nc1sc2c(c1C(N)=O)CCC2	-9%	-7%	27µM*	u	-29%
Cc1cc(C)c2ccc(=S)[nH]c2n1	-18%	-4%	15µM*	-7%	-16%
COc1cc(/C=N/NC(=O)CCNC(=O)c2ccccc2Cl)ccc1O	8%	-4%	-3%	-7%	-21%
CC1CCCC(=C\c2ccccc2)/C1=N/O (stereo unspecified)	u	0%	27µM*	1%	-15%
Cc1ccc(CNC(=O)CCS(=O)(=O)c2cc3c(cc2C)NC(=O)CO3)cc1	9%	-1%	0%	-15%	-8%
CC(C)(C)c1ccc(C(=O)NCCC(=O)NCc2cccs2)cc1	-21%	-7%	27µM*	-1%	-13%
COC(=O)CCC(=O)OC1(C)C(=O)C2=CN(c3ccccc3)C(c3ccc(OC)cc3)=CC2=C(Br)C1=O (stereo unspecified)	u	-2%	u	x	u
CCOc1ccccc1C1CC(=O)Nc2c1c(=O)n(C)c1ncnn21 (stereo unspecified)	-2%	x	x	1%	-15%
CN1CCOc2cc(S(=O)(=O)N3CCN(c4nc(-c5cccs5)nc5ccccc45)CC3)ccc21	15%	x	x	x	x
CCc1ccc(N2C(=O)CC(c3cc(OC)ccc3OC)C3=C2COC3=O)cc1 (stereo unspecified)	-11%	x	x	-1%	-28%
CN(C(=O)CSc1nnc(-c2ccccc2)n1C)C1CCS(=O)(=O)C1 (stereo unspecified)	-6%	-4%	27µM*	-6%	-15%
COc1cc(N(C)C)cc(CN(C)CCc2ccc([N+](=O)[O-])cc2)c1O	2.5µM*	x	x	u	x
Cc1ccc(CS(=O)(=O)c2ncc(Cl)c(C(=O)Nc3ccc(OC(F)F)cc3)n2)cc1	u	4%	21µM*	-6%	-15%
Cc1ccc(CN2C(=O)N/C(=C\c3cccn3-c3cccc(C(=O)O)c3)C2=O)cc1	2%	-2%	u	u	-11%
O=C(O)C(S)[C@@H](S)C(=O)O (stereo partly specified)	4µM*	x	x	7.1µM*	x
CC(=O)Nc1ccc(NC(=O)c2nc(S(=O)(=O)Cc3ccccc3)ncc2Cl)cc1	-22%	0%	17µM*	-28%	-16%
COc1ccc(OCc2nn3c(-c4ccco4)nnc3s2)cc1	2%	-3%	-11%	-9%	-6%
Nc1ccc(O)c(C(=O)O)c1	45µM*!	x	x	u	x
Cc1ccccc1CSc1nnc2[nH]c(=O)cc(C)n12	12%	x	x	-7%	-3%
COc1ccc(C2C(C(=O)c3ccco3)=C(O)C(=O)N2c2nnc(C)s2)cc1 (stereo unspecified)	-9%	-7%	-12%	-6%	-4%
SMILES	VDR inh	PTAP TSG101 blk	PLK1 PBD inh	GCN5L2 inh	USP1-UAF1 inh
CCCCn1nnnc1C(c1cc2ccccc2o1)N(C)CCc1ccccc1 (stereo unspecified)	x	x	-6%	x	x
COc1cccc(CN(C)Cc2c(O)ccc3ccccc23)c1	0%	-3%	17µM*	-2%	-14%
CC(C)NC(=O)Nc1cccc2c1O[C@H](CN(C)S(=O)(=O)c1ccccc1)[C@@H](C)CN([C@H](C)CO)C2=O	8%	-1%	-5%	-9%	-29%
COc1ccc(-c2cc(C(F)(F)F)n3ncc(C(=O)NCC4CCCO4)c3n2)cc1 (stereo unspecified)	-10%	-4%	7.5µM*	-4%	6%
Cc1nnc(SCC2=C(C(=O)O)N3C(=O)C(NC(=O)COc4ccccc4)C3SC2)s1 (stereo unspecified)	u	-7%	19µM*	-1%	-5%
Cc1ccc(C(=O)ON=C2CCN(S(=O)(=O)c3ccccc3)CC2)cc1	u	-3%	27µM*	-8%	-8%
FC(F)Oc1ccc(/C=N/n2c(Cc3ccc(Br)cc3)n[nH]c2=S)cc1	79µM*	4%	9.5µM*	u	-6%
O=C(NNS(=O)(=O)c1ccccc1[N+](=O)[O-])c1cccnc1	u	-3%	27µM*	-4%	-22%
O=C(NCc1ccccc1Cl)c1ccc(NC(=O)N2CCSc3ncccc32)cc1	3%	x	x	-7%	-30%
Cc1ccc(NC(=O)CCS(=O)(=O)c2ccc(Br)cc2)nc1	50µM*	0%	12µM*	3%	-1%
Cc1ccccc1NC(=O)CSc1nnc(-c2ccco2)n1N	u	-4%	19µM*	-4%	-19%
CC(C)c1ccc(N(CC(=O)O)S(=O)(=O)c2cccnc2)cc1	-20%	-1%	27µM*	2%	3%
O=C1CC(N(O)C2CC(=O)N(Cc3ccccc3)C2=O)C(=O)N1Cc1ccccc1 (stereo unspecified)	u	1%	24µM*	-4%	1%
COc1cc(C2Oc3nc(SC)nnc3-c3ccccc3N2C(C)=O)cc(Cl)c1OC (stereo unspecified)	-14%	x	x	-9%	-26%
CCCCOc1ccc(Cc2n[nH]c(=S)n2N)cc1	50µM*	1%	3.8µM*	u	-17%
COc1ccc(C)cc1NC(=O)COC(=O)c1ccc([N+](=O)[O-])o1	1%	-2%	-18%	-3%	-12%
CCCCCc1c2c(cc(O)c1C(=O)O)OC(=O)c1cc(C(=O)CCCC)c(OC)cc1O2	79µM*	-10%	21µM*	u	-24%
